The whole screen tested about 220,000 compounds, of which about 2,000 (0.91%) were called active. Another 2% or so got no clear call; they are omitted. These entries were drawn from the full list. Measured potencies and affinities stand elsewhere. Values without a mark were called inactive. No stated cut-off is given here; in the data, inconclusive means inhibition above about 80% without an active follow-up result; inactive means below that; test concentration not stated here.
Test: M. tuberculosis H37Rv growth inhibitors, H37Rv strain (AID 1626);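 further: bacteria incubated seven days before Alamar blue readout; 0% = bacteria only wells and 100% = bacteria with antibiotic wells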
Settings: stronger effect = higher value, concentration not given here

SMILES	inhibition [%]
COC(=O)c1cc(NS(=O)(=O)c2ccc(C)c3ccccc23)ccc1N1CCOCC1	-0.65
O=C1CC(N2CCC(O)CC2)C(=O)N1c1ccc(Br)cc1 (stereo not drawn)	-5.77
O=C(CC1(O)C(=O)N(CCc2ccccc2)c2ccccc21)c1ccccn1 (stereo not drawn)	-2.54
CC(=O)c1c(C)[nH]c(C(=O)OCC(=O)N2c3ccccc3NC(=O)C2(C)C)c1C	1.01
CCS(=O)(=O)Nc1ccc(-c2nnc(SCC(=O)OC)o2)cc1	6.98
COC(=O)CSc1nnc(-c2ccc(S(=O)(=O)NCc3cccs3)cc2)o1	62.9
COC(=O)COc1cc(Cl)c(C=O)cc1OC	4.35
COC(=O)COc1ccccc1/C=C1/NC(=O)NC1=O	-6.93
CCN1CCn2c3c(c4cc(C)ccc42)CCCC31 (stereo not drawn)	3.23
COc1ccc2c(c1)c1c3n2CCN(C)C3=NCC1	-9.72
Cc1ccc2c(c1)c1c(n2C)C(=O)CCC1	-12.1
OC1CN=C2CCCc3c2n(c2ccc(Cl)cc32)C1 (stereo not drawn)	-8.27
Cc1ccc(C(=O)Nc2cc(C)c(OCC(=O)N3CCOCC3)c(C)c2)cc1	0.81
COc1ccc(C2C(C#N)=C(N)Oc3cc(C)n(Cc4ccco4)c(=O)c32)cc1 (stereo not drawn)	3.54
CC1(C)Cc2nc3sc4c(SCC(=O)O)ncnc4c3cc2CO1	-5.61
CCSc1ncnc2c1sc1nc3c(cc12)COC(C)(C)C3	12.9
O=C(NCCCn1ccnc1)C(=O)NCC1OCCCN1S(=O)(=O)c1ccc(Cl)cc1 (stereo not drawn)	1.46
O=C(O)c1ccc(CN2CCCCC2)o1	-8.71
COc1ccc(C2(CNC(=O)c3ccc(OC)c([N+](=O)[O-])c3)CCCCC2)cc1OC	8.89
COc1ccc(C2(CNC(=O)c3cccc([N+](=O)[O-])c3)CCCCC2)cc1OC	17.8
O=C(Nc1nnc(SCC(=O)N2CCCCC2)s1)c1cccs1	-7.76
Cc1ccc(F)cc1NC(=O)C1CCN(c2cnccn2)CC1	-7.04
Cc1nn(Cc2ccccc2)c(N)c1-c1ccccc1	-0.48
O=C(Nc1ccccc1)c1n[nH]c(Cn2cncn2)n1	-3.09

SMILES	inhibition [%]
COc1ccc(NC(=O)CSc2nc3ccc(OC)cc3[nH]2)cc1	45.7
COc1ccc2nc(SCC(=O)Nc3ccccc3)[nH]c2c1	6.28
NS(=O)(=O)c1cccc(NC(=O)CSc2nc3ccc(Cl)cc3[nH]2)c1	-6.21
O=C(CSc1nc2ccc(Cl)cc2[nH]1)NC1CCCc2ccccc21 (stereo not drawn)	17.1
O=C(OCC(=O)N1CCCC1=O)C1COc2ccccc2O1 (stereo not drawn)	2.07
CCN(CC)CCCNC(=O)c1cn(C)c2ccc(S(=O)(=O)N(C)C)cc2c1=O	-9.88
O=C(CCc1nc2ccccc2c(=O)[nH]1)N1CCN(c2ccc(F)cc2)CC1	-1.16
COc1cc(/C=N/n2c(-c3n[nH]c4c3CCC4)n[nH]c2=S)cc(OC)c1O	-6.81
CC1CCN(S(=O)(=O)c2ccc3[nH]c(=O)cc(C(=O)O)c3c2)CC1	-1.86
CS(=O)(=O)c1ccc(Sc2nc3ccccc3s2)c([N+](=O)[O-])c1	76.8
NS(=O)(=O)c1ccc(Sc2nc3ccccc3s2)c([N+](=O)[O-])c1	5.37
CN1CCc2c(C#N)c(N3CCOCC3)nc(NCC3CCCO3)c2C1 (stereo not drawn)	-11.2
C=CCSc1nnc(-c2sc(-c3ccccc3)nc2C)n1C	6.24
C#CCOCCOCCOCCNc1nc(N2CCN(C(=O)[C@H](CCC(=O)O)n3cc(C(N)CC(C)C)nn3)CC2)nc(N2CCN(C(=O)[C@H](Cc3ccc(O)cc3)n3cc(C(N)CC(C)C)nn3)CC2)n1 (stereo partly drawn)	-8.68
O=C(Nc1ncc(Cc2ccccc2Cl)s1)c1ccc([N+](=O)[O-])cc1	-9.37
O=C(Nc1ncc(Cc2cccc(Cl)c2)s1)c1ccc([N+](=O)[O-])cc1	-4.66
CC(C)C(=O)Nc1ncc(Cc2ccccc2Cl)s1	-0.08
CC(C)C(=O)Nc1ncc(Cc2ccc(Cl)cc2)s1	18.6
O=C(Nc1ncc(Cc2ccccc2)s1)C1COc2ccccc2O1 (stereo not drawn)	13.8
Cc1ccc(C(=O)Nc2ncc(Cc3ccccc3)s2)o1	-9.94
Cc1ccc(C(=O)Nc2ncc(Cc3ccc(SC(F)F)cc3)s2)cc1	6.66
CC(=O)Nc1ncc(Cc2cccc(Cl)c2)s1	3.07
COc1cccc(C(=O)Nc2nnc(Cc3ccc(OC)c(OC)c3)s2)c1	4.42
COC(=O)C1=C(C)N(Cc2ccco2)C(=O)N[C@H]1c1cccc(C(F)(F)F)c1	-4.29

SMILES	inhibition [%]
COC(=O)C(NC(=O)CSc1nc(N)cc(=O)[nH]1)c1ccccc1 (stereo not drawn)	6.05
Cc1ccc(SCC(=O)N(C)C2CCS(=O)(=O)C2)cc1 (stereo not drawn)	71.9
O=C(N/N=C/c1ccc(OCCCF)cc1)c1ccc(C(F)(F)F)cc1	-7.89
O=C(CSc1nnc(CNc2ccc(F)cc2)n1Cc1ccccc1)NCc1ccco1	-3.56
CCN(CC)C1=N/C(=C\c2ccc(OC)cc2)C(=O)N1c1ccccc1	5.04
COc1cc(NC(=O)CSc2nc3ccccc3cc2Cc2ccccc2)cc(OC)c1	-2.51
CCCCCn1c(SCc2cccc(C)c2)nc2c1c(=O)[nH]c(=O)n2C	14.6
CC/C(=N\NC(=O)c1cccnc1)c1ccc2c(c1)OCCO2	3.21
CC1(C)CC(NC(=O)CCc2nnc(CCCCc3ccccc3)o2)CCO1 (stereo not drawn)	-4.26
Cc1ccc(NC(=S)N(CCN2CCOCC2)Cc2cc3cc4c(cc3[nH]c2=O)OCCO4)cc1	2.46
CCN(CC)C(=O)Nc1cnc2ccccc2c1	63.2
Oc1ccc2ccccc2c1CNn1cnnc1	1.43
NC(=S)Nc1cnc2ccccc2c1	0.46
COc1cccc(CNc2cccc3cccnc23)c1O	6.53
Cn1c(NCc2c(O)ccc3ccccc23)nc2ccccc21	6.55
COc1cccc(CNc2ncc(Br)cc2Br)c1O	-8.94
Cc1nc(SCC(=O)Nc2cccc(Cl)c2)n[nH]1	-3.06
O=C1CCC/C(=N\NC(=O)c2ccc(COc3ccccc3-c3ccccc3)cc2)C1	4.62
Cc1cccc(N2CC(C(=O)OCC(=O)c3ccc(OC(=O)c4cccs4)cc3)CC2=O)c1C (stereo not drawn)	1.47
CN(CCOC(=O)c1ccc2c(c1)OCO2)C(C)(C)C	-1.44
CC1=CC2=NC(=O)/C(=C\c3cccn3CCOc3cc(C)ccc3C)C(=N)N2O1	12.3
O=C(CCc1ccccc1)N1N=C(c2ccncc2)CC1(O)C(F)(F)F (stereo not drawn)	-7.97
O=C(NCCN1CCCCC1)Nc1ccc(F)c(Cl)c1	-6.79
Cc1[nH]n(C)c(=O)c1N=Nc1ccc(S(C)(=O)=O)cc1	-6.82

SMILES	inhibition [%]
Cc1ccc(N=Nc2c(C)[nH]n(C(N)=S)c2=O)cc1	-3.59
COc1ccc(-c2nnc(SCC(=O)NC(C)C)n2CC2CCCO2)cc1OC (stereo not drawn)	-10.3
COc1ccc(C2/C=C\CN(C(=O)Oc3ccc(C(F)(F)F)cc3)CC(=O)N2Cc2ccc(F)cc2)cc1 (stereo not drawn)	2.36
COc1ccc(C2/C=C\CN(C(=O)Nc3ccccc3)CC(=O)N2Cc2ccc(F)cc2)cc1 (stereo not drawn)	-8.73
COc1ccc(NC(=O)C(=O)NCCCn2ccnc2)cc1	-13.8
O=C(Nc1csc([N+](=O)[O-])c1)Nc1ccccc1Cl	76.8
O=C(Nc1csc([N+](=O)[O-])c1)Nc1c(Cl)cccc1Cl	0.45
O=C(CN(CCc1ccccc1)S(=O)(=O)c1ccc(Br)cc1)N/N=C/c1ccccc1C(=O)O	1.98
COc1ccc(-n2nc(C(N)=O)c(O)cc2=O)cc1	-4.24
COc1ccccc1CNC(=O)CN1C(=O)CSc2ccc(S(=O)(=O)N3CCCC3)cc21	-3.73
CCOC(=O)c1ccc(N2C(=O)c3n[nH]c(C)c3C2c2ccccc2)cc1 (stereo not drawn)	-3.14
CCOC(=O)c1ccc(N2C(=O)c3n[nH]c(C)c3C2c2ccco2)cc1 (stereo not drawn)	0.01
Cc1[nH]c2ccc(F)cc2c1CCN(Cc1cccnc1)C(=S)Nc1ccccc1	-0.56
CCCCCCCN1C2=NCCN2c2ccccc21	-5.76
CCCCC1=CC2=CC(=O)C(C)(OC(=O)CC)C(=O)C2=CN1CCN1CCOCC1 (stereo not drawn)	2.28
CC1(C)CC(=O)C2=C(C1)OC(N)=C([N+](=O)[O-])C2c1cccs1 (stereo not drawn)	3.66
Cc1ccc(C2C(C#N)=C(N)OC3=C2C(=O)CC(C)(C)C3)s1 (stereo not drawn)	2.18
O=C1/C(=C/c2ccccc2Cl)N2CCC1CC2	7.2
Cc1ccc2c(c1)C(c1ccncc1)=NNC(c1ccc(F)cc1)=N2	5.08
COc1ccc(-c2ccc([C@H]3[C@@H]4C=CCC[C@@]4(C)C(=O)N3Cc3ccccc3)c(F)c2)cc1	21.9
COc1ccc(-c2ccc(OC)c([C@H]3[C@@H]4C=CCC[C@@]4(C)C(=O)N3Cc3ccccc3)c2)cc1OC	10.5
